Bioassay records from PubChem.
ELG1 DNA repair: inhibitors of ELG1-dependent DNA repair in HEK293T cells. 2.3% of 330,000 active. AID 504467. Potency, µM (top dose mostly 46.1 µM), for the others: top-dose activity change, negative = inhibition, usual class: inhibitors. HEK293T ELG1-luciferase reporter, luminescence, 16 h; DNA damage induced by 5-fluorouridine; further: on the % scale 0 is the no-effect control and ±100 the full control effect; nearly all actives have a fitted effect of over 55% in size
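HEK293T cells expressing luciferase-tagged ELG1 (2,000/well) received 5-Fluorouridine plus compound or DMSO for 16 hr at 37 °C. Luciferase was read by ONE-Glo luminescence after 30 min at room temperature.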
SMN2 splice enh: SMN2 splice variant enhancement. HEK293 SMN2-luciferase splicing reporter, luminescence, 30-36 h. Potency, µM (doses to about 46.1 µM), for the others: at the highest dose activity change, positive = activation, most hits filed as activators. 2.8% of 210,000 active; further: % of control where 0% means no effect; nearly all actives have a fitted effect of over 55% in size
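qHTS luciferase splicing reporter: luminescence rises when SMN2 exon 7 is included in transfected HEK293 cells. Compound exposure lasted 30-36 h at 37C, with 4.5 mM final sodium butyrate as control, followed by a ONE-Glo read.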
FLuc counter: inhibits or activates purified firefly luciferase, miR-21 counter-screen. P08659. purified FLuc, Km substrates, luminescence inhibition. Potency, µM (top dose mostly 57.5 µM), inactives show at the top dose activity change, negative = inhibition, most hits filed as inhibitors. 6.9% of 360,000 active. AID 588342;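 further: plate controls were vehicle for no effect and reference inhibitor for full effect; nearly all actives have a fitted effect of over 55% in size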
Target sequence (P08659 whole entry, looked up): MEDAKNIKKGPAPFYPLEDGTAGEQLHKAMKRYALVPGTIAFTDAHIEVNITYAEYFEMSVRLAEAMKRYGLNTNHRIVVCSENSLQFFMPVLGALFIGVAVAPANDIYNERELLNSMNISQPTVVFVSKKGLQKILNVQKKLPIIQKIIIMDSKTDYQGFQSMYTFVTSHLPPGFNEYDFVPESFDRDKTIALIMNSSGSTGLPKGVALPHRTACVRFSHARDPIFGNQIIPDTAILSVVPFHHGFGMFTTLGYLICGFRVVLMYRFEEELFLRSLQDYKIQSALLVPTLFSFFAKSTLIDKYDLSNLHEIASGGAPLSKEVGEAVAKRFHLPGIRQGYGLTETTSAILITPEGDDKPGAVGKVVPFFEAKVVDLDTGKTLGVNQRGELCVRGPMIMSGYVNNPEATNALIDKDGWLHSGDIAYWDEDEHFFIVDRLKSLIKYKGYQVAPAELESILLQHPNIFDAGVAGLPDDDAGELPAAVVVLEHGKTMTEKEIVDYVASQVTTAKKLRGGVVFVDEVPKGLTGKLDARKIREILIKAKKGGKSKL
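Biochemical qHTS of compounds, final roughly 60 µM downward over six points, against 10 nM purified firefly luciferase using Km concentrations of substrates (10 uM D-luciferin, 10 uM ATP) in Tris acetate pH 7.5 buffer; luminescence output.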
ELG1 genotox: genotoxicity induction in ELG1-luciferase HEK293T cells; Potency, µM (titrated, usually from 46 µM), without a hit: at the top dose activity change, positive = activation, most hits filed as activators; HEK293T ELG1-luciferase reporter, luminescence, 16 h; AID 504466; 1.3% of 330,000 active; further: % of control where 0% means no effect; nearly all actives have a fitted effect of over 60% in size
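Luminescence read-out: rising ELG1-luciferase signal, reflecting elevated ELG1 protein under genetic stress, flags genotoxic compounds. Cells were treated for 16 hr at 37 °C before ONE-Glo detection.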
Rab9 prom act: activators of Rab9 promoter; AID 485297; Potency, µM (series often up to 9.22 µM), for inactives: top-dose activation, negative = inhibition, actives largely listed as activators; Huh7 Rab9 promoter-luciferase reporter, luminescence, 24 h; 2.8% of 320,000 active; further: % of control where 0% means no effect; nearly all actives have a fitted effect of over 60% in size
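Luminescence read-out: Huh7 cells stably expressing Rab9-luciferase, treated 24 h with compound at 37 °C, then lysed with luciferase reagent for 10 min at ambient before reading.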
NPC1 promoter act: activates the NPC1 promoter; Huh7 NPC1 promoter luciferase reporter, 24 h; 2.4% of 320,000 active; AID 485313; Potency, µM (top dose mostly 9.22 µM), for inactives: at the highest dose activation, usual class: activators; further: % of control where 0% means no effect; nearly all actives have a fitted effect of over 60% in size
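In 1536-well qHTS, Huh7 cells harboring an NPC1 promoter–luciferase construct received compound for 24 h; activation was quantified by luminescence following luciferase reagent addition.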
The depositor's hits bear a star; ? = inconclusive; . = not tested or not shown; [ ] = another dose, or the depositor's remark. A selection: hits, their analogues and other compounds. The true share with any hit is near 9.3%. The call rests on the fitted dose curve; in most records, active means well fitted curve in the direction sought with a large enough effect; inconclusive means small, poorly fitted or top-dose-only effect, or another doubt; inactive means no such curve, though single readings can be large; an effect the other way counts as inactive or inconclusive. Potency means the concentration at half of the fitted maximal effect.

SMILES | ELG1 DNA repair | SMN2 splice enh | FLuc counter | ELG1 genotox | Rab9 prom act | NPC1 promoter act
COc1ccc(/C=C2\C(=O)c3ccccc3OC2c2ccccc2)cc1 (stereo not given) | 23µM* | . | -17% | 4% | -21% | -30%
Cc1cc(C)n(-c2nc(SCCN(C)C)c3c4c(sc3n2)COC(C)(C)C4)n1 | 18µM* | -15% | -4% | -7% | -1% | 6%
Nc1nc(SCc2ccccc2Cl)cc(C(=O)O)n1 | . | -6%[9.22 µM] | . | . | . | .
CC(=O)N(C1=C(Cl)C(=O)c2ccccc2C1=O)C1CCCCC1 | 16µM* | . | ? | 1% | -47% | -32%
Cc1ccc(C(=O)/C=C/Nc2ccccc2C(N)=O)o1 | . | 11µM* | 5.4µM* | . | . | .
CN(C)S(=O)(=O)c1ccc(-c2cn3ccccc3n2)cc1 | ? | ? | 5.4µM* | 5.8µM* | 2.5µM* | ?
COc1cccc(Nc2nc(N)nc(CCl)n2)c1 | ? | . | 21µM* | -7% | -50% | -41%
Cc1cc(N/N=C/c2ccc(Cl)cc2Cl)nc(NCc2ccccc2)n1 | ? | -49% | ? | -9% | -10% | -9%
Cc1ccc(NC(=O)CSc2nnc(NC(=O)c3ccc(S(=O)(=O)N4CCOCC4)cc3)s2)cc1 | ? | ? | 2.7µM* | 12% | 19% | 4%
CCOc1ccc(CNC(=O)Cn2nc(C)n3nc(-c4ccccc4)cc3c2=O)cc1 | -2% | . | -2% | 3% | -4% | -1%
Clc1ccccc1-c1ncc(-c2ccccc2)o1 | ? | . | 1.3µM* | 4.6µM* | 2.8µM* | 2.5µM*
CCc1nnc(NS(=O)(=O)c2ccc(NC(=O)c3ccc(Br)cc3)cc2)s1 | 0% | . | 27µM* | 0% | 0% | -6%
NC(=O)[C@@H]1CC2(CC(c3cccc(NC(=O)CC(c4ccccc4)c4ccccc4)c3)=NO2)CN1C(=O)c1ccc(Cl)cc1 (stereo not given in full) | ? | . | -3% | -8% | -5% | -13%
O=C(CCCOc1ccc(Cl)cc1)N1CCOCC1 | ? | 18% | -18% | ? | -5%[1.84 µM] | -1%
CN(C)C=C1C(=O)c2ccccc2C1=O | 23% | ? | 0% | 8% | -8% | -3%
O=[N+]([O-])c1ccc(-c2nc(NCC3CCCO3)c3ccccc3n2)cc1 (stereo not given) | 8.2µM* | . | 2% | -14% | -9% | -2%
COc1ccc(-c2nc3ccccc3n2OCC(=O)O)cc1 | ? | . | 3µM* | ? | 19% | 9%
Cc1cccc(-n2ncc3c(Nc4c(C)cc(C)cc4C)ncnc32)c1 | . | . | -9% | . | . | .
O=C(Cn1nnc2c(cnn2-c2ccccc2)c1=O)NCc1cccs1 | 0% | 20% | -2% | 2% | 23% | 16%
O=C(c1cc(COc2cccc3cnccc23)on1)N1CCCC(CCCO)C1 (stereo not given) | -8% | . | 1% | -7% | -29% | -31%
CCOc1cc(-c2nccc3cc(OC)c(OC)cc23)cc(OCC)c1OCC | 15µM* | . | 0% | -10% | 0% | -5%
Clc1ccc(-c2nnc3sc(-c4ccc(Br)o4)nn23)c(Cl)c1 | 9% | -3% | 7% | 1% | -6% | -3%
O=c1c2c3c(sc2nc2n1N=C(c1cccs1)CS2)CCCC3 | ? | -23% | 0.19µM* | ? | 0.63µM* | 0.63µM*
COc1cccc(Nc2nc(-c3sc(NC(=O)c4ccco4)nc3C)cs2)c1 | ? | 1% | 24µM* | -8% | -6% | -6%
COc1nnc(-c2ccc(N3CCOCC3)c(NC(=O)c3ccc(C)cc3)c2)c2ccccc12 | ? | -9% | 3% | -11% | -2% | -2%
